Activity calls are given as the source filed them.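 The calls were made as follows, unless noted: active = inhibition above 20% together with a positive visual image hit; inconclusive = visual image hit but inhibition not above 20%; inactive = no visual image hit.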
Key:
[1] = inhibitors of TNFa-induced NFkB p65 translocation, primary screen, imaging, HUVEC, MLSMR starter and 10KST1 sets (AID 438); settings: HUVEC TNFa-induced p65 nuclear translocation; cell count: measured here: nuclei count (cytotoxicity indicator), at 2.08 µM; inhibition: at 2 µM, stronger effect = higher value, 0% TNFa-plus-vehicle, 100% no-TNFa wells;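 also: compound added about 3h40 before a 20 min TNFalpha stimulation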;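 as to inhibition: signal is the nuclear over cytoplasmic p65 intensity ratio per well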
[2] = reduction of polyQ htt aggregates in cells – imaging, exon1htt(103Q)mCFP cells, high-content imaging, primary screen (AID 483;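 active = visual image review flags a hit and inhibition of aggregation exceeds 20%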;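 also: compound exposure lasted 3 days before fixation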;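 as to nuclei count: percent of the per-plate median nuclei count of sample wells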); settings: exon1htt(103Q)mCFP cell line, aggregate imaging, at 2 µM; inhibition of aggregation: stronger effect = higher value; nuclei count: measured here: cell count, toxicity
[3] = endothelial E-selectin expression blockers – imaging, HUVEC, immunofluorescence, MLSMR starter and 10KST1 sets, primary screen (AID 487;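 active = visually confirmed hit in the image check and inhibition above 20%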;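 as to inhibition: signal is fraction of cell area covered by stained E-selectin grains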;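 as to nuclei count: 100% = median nuclei count of all wells on the same plate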); settings: HUVEC TNFalpha-induced E-selectin immunofluorescence imaging, at 2 µM; inhibition: stronger effect = higher value; nuclei count: measured here: cell number, toxicity
[4] = molecular target: Voltage-gated potassium channel subunit beta-2 (Rattus norvegicus) (UniProt P62483); assay: inhibitors of rat Kvbeta2 reductase activity – biochemical, NADPH fluorescence, primary screen (AID 622;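 active = fluorescence slope higher than the sample average by over 3 SD, cut at about -0.22 in these data, passing the limit was not always enough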;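 also: slope of raw intensity against log time taken from 70 to 1610 s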); settings: recombinant KvBeta, 4-cyanobenzaldehyde reduction, at 10 µM, stronger effect = higher value
Sequence of Voltage-gated potassium channel subunit beta-2 (Rattus norvegicus) (P62483 whole entry, looked up): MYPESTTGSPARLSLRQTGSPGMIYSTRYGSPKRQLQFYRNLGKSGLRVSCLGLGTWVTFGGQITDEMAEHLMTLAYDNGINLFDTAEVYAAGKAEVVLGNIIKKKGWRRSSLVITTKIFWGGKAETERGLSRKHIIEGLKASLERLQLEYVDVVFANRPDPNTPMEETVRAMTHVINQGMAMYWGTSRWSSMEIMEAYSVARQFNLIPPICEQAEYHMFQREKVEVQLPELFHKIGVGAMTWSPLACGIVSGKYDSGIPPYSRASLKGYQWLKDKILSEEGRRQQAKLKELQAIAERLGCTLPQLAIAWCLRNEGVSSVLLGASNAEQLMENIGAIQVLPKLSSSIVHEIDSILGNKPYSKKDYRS

[5] = molecular target: Voltage-gated potassium channel subunit beta-2 (Rattus norvegicus) (UniProt P62483); assay: enhancers of rat Kvbeta2 NADPH turnover – biochemical, NADPH fluorescence, primary screen (AID 623;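 active = NADPH fluorescence slope more negative than the mean of all samples by about 3 SD, 99.7% confidence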;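 also: fluorescence intensity change per second fitted from 20 to 320 s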); settings: Recombinant KvBeta, NADPH fluorescence decrease slope, 10 min; at 10 µM; stronger effect = lower value
[6] = molecular target: Alpha-2C adrenergic receptor (Homo sapiens) (UniProt P18825); assay: compounds altering alpha2C-coupled GIRK flux – cell-based, HEK293 alpha2C/GIRK1/2, thallium flux, primary screen (AID 624;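 active = fluorescence slope after compound addition differing from the mean of all screened samples at 99.7% confidence, in either direction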;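 also: slope of fluorescence ratio to pre-addition baseline per second over 15 to 24 s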); settings: thallium flux BTC fluorescence, at 10 µM, actives lie on both sides
Sequence of Alpha-2C adrenergic receptor (Homo sapiens) (P18825 whole entry, looked up): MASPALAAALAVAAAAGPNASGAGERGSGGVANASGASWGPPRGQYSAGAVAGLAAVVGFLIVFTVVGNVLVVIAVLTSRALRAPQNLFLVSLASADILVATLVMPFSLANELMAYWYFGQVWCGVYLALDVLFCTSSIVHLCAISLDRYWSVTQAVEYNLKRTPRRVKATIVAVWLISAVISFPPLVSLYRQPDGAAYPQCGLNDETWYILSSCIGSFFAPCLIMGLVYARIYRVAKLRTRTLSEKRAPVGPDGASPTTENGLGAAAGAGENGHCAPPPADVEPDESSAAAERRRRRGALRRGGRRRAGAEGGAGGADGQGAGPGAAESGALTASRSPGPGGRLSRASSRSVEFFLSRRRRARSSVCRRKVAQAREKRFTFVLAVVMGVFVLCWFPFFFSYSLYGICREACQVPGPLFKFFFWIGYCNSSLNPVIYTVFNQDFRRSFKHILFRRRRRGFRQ

[7] = blockers of RIG-like receptor reporter activation – cell-based, Sendai virus stimulus, luciferase, 10K MLSCN set, TLR/RLR signaling modifier project, primary screen (AID 602276;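 active = inhibition at or above 50% at 10 µM; inactive = inhibition below 50%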;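 also: firefly luciferase from ISG56 promoter only with Renilla not read in this screen; 0% = Sendai virus plus DMSO and 100% = medium plus DMSO without virus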); settings: HEK293 RL24 IRF3 luciferase reporter, at 10 µM, stronger effect = higher value
[8] = TLR3 IRF3 reporter activation blockers – cell-based, poly I:C stimulus, luciferase, 10K MLSCN set, primary screen (AID 602277;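 active = inhibition of the reporter signal at or above 50%; inactive = inhibition below 50%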); settings: HEK293-TLR3 RL24 IRF3 luciferase reporter, at 10 µM, stronger effect = higher value

Row | SMILES | cell count [1] | inhibition [1] | inhibition of aggregation [2] | nuclei count [2] [%] | inhibition [3] | nuclei count [3] [%] | fluorescence slope [4] | NADPH fluorescence slope [5] | slope [6] | inhibition [7] | inhibition [8]
1 | CCOCCCNC(=O)CC1Oc2ccc(C)cc2NC1=O (centres undefined) | 595 | -6.2% (inactive) | 8.5% (inactive) | 107 | -6.5% (inactive) | 121 | -0.525 (inactive) | -3.6e-05 (inactive) | 0.00596 (inactive) | 5.01% (inactive) | 19.8% (inactive)
2 | COc1cc(-c2noc(-c3ccccc3C(=O)NCc3ccco3)n2)cc(OC)c1OC | 654 | -5.4% (inactive) | -4% (inactive) | 112 | -111% (inactive) | 156 | -0.59 (inactive) | -4.7e-05 (inactive) | 0.00612 (inactive) | 14.7% (inactive) | 31.9% (inactive)
3 | COc1ccccc1CNC(=O)N[C@@H](Cc1ccccc1)C(=O)O | 602 | 0.9% (inactive) | -15.9% (inactive) | 107 | 31.9% (inactive) | 99.5 | -0.6 (inactive) | -5.1e-05 (inactive) | 0.00621 (inactive) | 12.8% (inactive) | 22.6% (inactive)
4 | COc1ccccc1N1CCN(CC(O)c2ccc3cc[nH]c3c2)CC1 (centres undefined) | 633 | -3.9% (inactive) | 3.6% (inactive) | 114 | -43.4% (inactive) | 105 | -0.54 (inactive) | -1.4e-05 (inactive) | 0.0062 (inactive) | -0.148% (inactive) | 27.7% (inactive)
5 | COc1ccc(OC)c(S(=O)(=O)N2CCC(C(=O)NCc3ccccc3OC)CC2)c1 | 782 | -2.1% (inactive) | -13.8% (inactive) | 107 | -74.6% (inactive) | 133 | -0.517 (inactive) | -1.4e-05 (inactive) | 0.00487 (inactive) | 4.82% (inactive) | 13.9% (inactive)
6 | C=C(Cl)COc1ccc2c(C)cc(=O)oc2c1 | 319 | -6.8% (inactive) | -0.8% (inactive) | 71.6 | -31.6% (inactive) | 101 | -0.587 (inactive) | 3.6e-07 (inactive) | 0.00646 (inactive) | -24.5% (inactive) | -67.7% (inactive)
7 | O=C(CCN1C(=O)COc2ccccc21)NCCCN1CCN(c2ccccc2F)CC1 | 660 | -7.1% (inactive) | -1.6% (inactive) | 73.9 | -82.2% (inactive) | 93.3 | -0.425 (inactive) | -2.7e-05 (inactive) | 0.004 (inactive) | 11.7% (inactive) | 15% (inactive)
8 | c1ccc(CC2CCN(C(c3cccs3)c3nnnn3C3CCCC3)CC2)cc1 (centres undefined) | 743 | -37.8% (inactive) | 7.1% (inactive) | 108 | -31.1% (inactive) | 99.9 | -0.558 (inactive) | 3.9e-05 (inactive) | 0.00517 (inactive) | -0.349% (inactive) | 20.3% (inactive)
9 | Cc1cc(C)n(-c2nc3sc4c(c3c3nnc(SCC(N)=O)n23)CC(C)(C)OC4)n1 | 368 | 6.9% (inactive) | -7.7% (inactive) | 88.2 | -4.5% (inactive) | 116 | -0.318 (inactive) | 3.6e-06 (inactive) | 0.00476 (inactive) | 6.12% (inactive) | 10.9% (inactive)
10 | O=S(=O)(Nc1ccccn1)c1ccc(Oc2ccccc2)cc1 | 248 | -6.3% (inactive) | 0.4% (inactive) | 59.1 | -2.9% (inactive) | 93.8 | -0.598 (inactive) | -1.6e-05 (inactive) | 0.0052 (inactive) | 16.9% (inactive) | 20.6% (inactive)
11 | COCCCN(Cc1ccccn1)S(=O)(=O)Cc1ccccc1 | 510 | -9.9% (inactive) | 4.7% (inactive) | 97.4 | 10% (inactive) | 102 | -0.517 (inactive) | 8e-06 (inactive) | 0.00578 (inactive) | 3.22% (inactive) | 15.9% (inactive)
12 | COc1cc(C(=O)OCC(=O)N(C)Cc2ccccc2)cc(OC)c1OC | 405 | 5.1% (inactive) | -1.2% (inactive) | 110 | -264% (inactive) | 119 | -0.535 (inactive) | -0.00012 (inactive) | 0.00533 (inactive) | 15.1% (inactive) | 20.6% (inactive)
13 | Cc1c(C#N)sc2nc(-c3ccccc3)nc(N3CCCC3)c12 | 388 | -8.7% (inactive) | -28.2% (inactive) | 99.9 | -50% (inactive) | 130 | -0.236 (inactive) | -1.1e-05 (inactive) | 0.011 (active) | 16.9% (inactive) | 26% (inactive)
14 | O=C(CCCn1c(=O)c2sccc2n(Cc2cc(=O)n3ccccc3n2)c1=O)NCc1ccco1 | 729 | -2.9% (inactive) | -3.9% (inactive) | 106 | -67.8% (inactive) | 116 | -0.575 (inactive) | 3.3e-07 (inactive) | 0.0069 (inactive) | -12.7% (inactive) | -8.56% (inactive)
